In PubChem BioAssay (NCATS):
Results filed as inconclusive are left out. Activity calls are given as the source filed them. Calls follow the shape of the dose curve; as a rule, active = well fitted curve in the direction sought with a large enough effect; inconclusive = small, poorly fitted or top-dose-only effect, or another doubt; inactive = no such curve, though single readings can be large; an effect the other way counts as inactive or inconclusive.

Columns and labels:
[1] = KB-8-5-11 Cancer Cell Toxicity qHTS against the NCATS CANVASS Library (AID 1347364)
How it was run: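 Terse: KB-8-5-11, 500 cells/well, 72 hr, 37C/5% CO2, 11-pt titration, CellTiter-Glo readout; confirmatory runs ± 1uM tariquidar in medium.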

[2] = KB-3-1 Cancer Cell Toxicity qHTS against the NCATS CANVASS Library (AID 1347366)
How it was run: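 Luminescence from CellTiter-Glo (10 min, room temperature) measured KB-3-1 viability after 72 hr compound exposure at 37C. Cells were seeded at 500/well and tested in an 11-point series.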

[3] = MCF7 Cancer Cell Toxicity qHTS against the NCATS CANVASS Library (AID 1347369)
How it was run: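 Cells seeded at 500/well, then compound pinned. Plates incubated 72 hr at 37C, 5% CO2. CellTiterGlo added; luminescence read.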

[4] = J3T Cancer Cell Toxicity qHTS against the NCATS CANVASS Library (AID 1347371)
How it was run: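 Luminescence from CellTiterGlo, reporting cellular ATP, serves as the viability measure after 72 hr compound treatment of J3T canine glioma cells seeded at 500 cells/well.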

[5] = target: Nuclear receptor subfamily 1 group I member 3 (Homo sapiens) (UniProt Q14994); test: qHTS for Constitutive Androstane Receptor (CAR) Antagonist screened against the NCATS CANVASS Library (AID 1347372)
How it was run: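 Luminescence readout (ONE-Glo, 30 min RT) of CYP2B6-2.2kb reporter in HepG2-hCAR cells after 24hr, 37C treatment with compound against 50 nM CITCO; CellTiter-Fluor viability read beforehand.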

[6] = target: Nuclear receptor subfamily 1 group I member 3 (Homo sapiens) (UniProt Q14994); test: qHTS for Constitutive Androstane Receptor (CAR) Agonist screened against the NCATS CANVASS Library (AID 1347373)
How it was run: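 Cells were plated and allowed to attach for 4hr, then dosed with compound in an 11-point series alongside 1.5uM PK11195. After 24hr at 37C, viability was measured fluorometrically and CAR-driven CYP2B6 reporter luminescence was recorded.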

[7] = qHTS for Hypoxia signaling pathway (HIF-1) agonists against the NCATS CANVASS Library (AID 1347375)
How it was run: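 Cells plated and rested 5 h, compounds pinned in DMSO across 11 concentrations, incubated 17 h at 37C, loaded with CCF4-AM for 2 h, fluorescence read at 460 and 530 nm, then CellTiter-Glo luminescence measured for viability and normalization.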

[8] = 10-beta competent E. coli microbial cell viability qHTS against the NCATS CANVASS Library (AID 1347376)
How it was run: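 Bacterial suspension diluted to 0.2 OD was dosed with compounds, 11-point series, then held overnight at 37C. BacTiter-Glo reagent was added, and after 20 min at room temperature ATP-dependent luminescence was measured.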

[9] = DH5-alpha competent E. coli microbial cell viability qHTS against the NCATS CANVASS Library (AID 1347377); details: outcome: at 46.1 µM (top of the series)
How it was run: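 Bacteria were dispensed at 0.2 OD, then compounds were pin-transferred. Plates were incubated overnight at 37C, after which BacTiter-Glo was added and luminescence measured 20 min later.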

[10] = qHTS for H2AX Agonists against the NCATS CANVASS Library (AID 1347378)
How it was run: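 CHO-K1, 1000 cells/well, o/n 37C; cpd several conc, 3 hr 37C, 0.76% DMSO; lyse 30 min RT; cryptate anti-pH2AX(S139) + d2 anti-H2AX, 24 hr RT; HTRF 665/620.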

[11] = qHTS for Inflammasome Signaling Inhibitors: IL-1-beta AlphaLISA screen against the NCATS CANVASS Library (AID 1347379)
How it was run: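 Secreted IL-1B from human THP-1 cells quantified by AlphaLISA 16 hr after compound addition (final up to 57.5 uM). A 1 hr compound pretreatment preceded inflammasome activation with 250 ng/mL LPS plus 1.25 mM ATP (final).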

[12] = qHTS for Antimalaria activity screened against the NCATS CANVASS Library (AID 1347380)
How it was run: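 Compounds are titrated over 11 concentrations onto Dd2 parasite cultures (0.3% parasitemia, 2.5% hematocrit). Growth over 72 h at 37C in low oxygen is measured as SYBR Green DNA fluorescence after lysis.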

[13] = Inflammasome Signaling qHTS Counterscreen: IL-1-beta AlphaLISA counterscreen against the NCATS CANVASS Library (AID 1347381)
How it was run: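 Purified IL-1-beta (4 pg/well) + compound, 11-pt conc. series; acceptor beads 6 ug/mL + biotin-Ab 0.6 nM final, 1 h RT; SA-donor 24 ug/ml final, 30 min dark RT; read ex 680/em 615.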

[14] = Cytotoxicity qHTS for assessment of Hepg2 cells membrane integrity screened against the NCATS CANVASS Library (AID 1347387)
How it was run: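 Cells were seeded at 2000 per well and left overnight to attach. Compounds were pin-transferred to give 0.59 nM - 46 uM in an 11-point series and incubated 5 hr at 37C. CytoTox-ONE reagent was added and, after 10 min at room temperature, fluorescence (ex 560, em 590 nm) was read.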

[15] = qHTS for Activators of p53 Stress Response Pathway screened against the NCATS CANVASS Library (AID 1347388)
How it was run: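 p53RE-bla HCT-116 cells (4000/well) were pre-incubated for 5 h, then treated with compound (11 points) for 16 h at 37C. After 2 h with CCF4, the 460/530 nm ratio gave reporter activation; CellTiter-Glo measured viability.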

[16] = qHTS assay for small molecule disruptors of mitochondrial membrane potential screened against the NCATS CANVASS Library (AID 1347389)
How it was run: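 Mitochondrial depolarization in HepG2 cells is scored as a falling aggregate-to-monomer fluorescence ratio after 1 hr compound exposure and 30 min staining with Mito-MPS dye at 37C, each compound tested as an 11-point titration.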

[17] = Secretion counterscreen for inhibitors of the SERCaMP assay screened against the NCATS CANVASS Library (AID 1347390)
How it was run: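 SH-SY5Y-GLuc STOP cells; 4 h attach; cpds 0.001 - 77 uM (qHTS, 11 pts), 20 h 37C/5% CO2; coelenterazine in glow buffer; luminescence, 5 s exposure.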

[18] = qHTS for activators of dead-cell proteases activity screened against the NCATS CANVASS Library (AID 1347392)
How it was run: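 HepG2, 2000 cells/well, 18 h attach; cpd 11-pt, 5 h 37C 5% CO2; CytoTox-Glo (AAF-aminoluciferin) 15 min RT; luminescence read.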

[19] = Vero-766 cells viability qHTS against the NCATS CANVASS Library: Counterscreen for Zika virus inhibition assay (AID 1347394)
How it was run: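 Vero 766, no virus; 1000 cells/well; o/n attach; cpd 11-pt; 72 h, 37C, 5% CO2; CTG luminescence; cell-free media wells = 100% inhibition.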

[20] = Viability qHTS for inhibitors of the SERCaMP assay screened against the NCATS CANVASS Library (AID 1347400)
How it was run: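 Seed SH-SY5Y-GLuc SERCaMP MJH297 cells at 1000 per well, incubate 4 h, add compounds across an 11-point range, incubate 48 h at 37C, then add CellTiter-Glo and read luminescence.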

Measured: Potency

Chain of Nuclear receptor subfamily 1 group I member 3 (Homo sapiens) (Q14994 whole entry, looked up): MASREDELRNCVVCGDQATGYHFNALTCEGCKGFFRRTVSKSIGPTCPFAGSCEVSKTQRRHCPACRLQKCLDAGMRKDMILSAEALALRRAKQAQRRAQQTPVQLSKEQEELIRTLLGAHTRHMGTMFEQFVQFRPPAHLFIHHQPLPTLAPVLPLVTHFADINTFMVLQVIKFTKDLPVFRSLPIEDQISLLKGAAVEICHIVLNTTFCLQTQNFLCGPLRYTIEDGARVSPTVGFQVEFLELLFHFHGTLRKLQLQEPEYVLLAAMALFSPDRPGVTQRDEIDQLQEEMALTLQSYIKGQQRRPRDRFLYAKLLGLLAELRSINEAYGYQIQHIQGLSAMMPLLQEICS

CN1C(=O)[C@]23CC4C(C)(C)[C@@]5(C[C@@]41CN2CC[C@@]3(C)O)C(=O)Nc1c5ccc2c1OC=CC(C)(C)O2 (stereo not given in full)
inactive: [1] | [2] | [3] | [4] | [5] | [6] | [7] | [8] | [9] | [10] | [11] | [12] | [13] | [14] | [15] | [16] | [17] | [18] | [19] | [20]

C/C=C1/CN2CC[C@]34C(=Nc5ccccc53)[C@@H]2C[C@@H]1[C@H]4C(=O)OC
inactive: [1] | [2] | [3] | [4] | [5] | [6] | [7] | [8] | [9] | [10] | [11] | [12] | [13] | [14] | [15] | [16] | [17] | [18] | [19] | [20]
